Compound activity from PubChem.
Rows were chosen to be rich in hits. Some 1.2% of all compounds tested hit in one or more screens of this group.
Neddyl block = blocks human cullin neddylation; TR-FRET cullin neddylation, biochemical; actives 0.58% (n = 360,000); inhibition, % at 25 µM; AID 651699; P61081+Q13564; in the data active means inhibition above about 36%
TLR9-MyD88 inh = inhibitors of human TLR9-MyD88 binding | Q9NR96+Q99836 | CHO BLA complementation TLR9-MyD88, CCF4 FRET ratio | inhibition, % at 4.98 µM | actives 0.21% (n = 340,000);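 active means inhibition above the mean over all tested compounds plus 3 SD, cut at about 21% in these data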
GC-A act = GC-A (human) enzyme activation | HEK293 GC-A cells, cGMP TR-FRET, EC30 ANP; 0% at EC30 ANP, 100% saturating ANP | AID 1671463 | actives 0.14% (n = 370,000) | activation, % at 10 µM | P16066; in the data active means activation above about 40%
NOD2 RIPK2 PPI = blocks binding of human NOD2 to RIPK2 | CHO BLA complementation NOD2-RIPK2, CCF4 ratio | inhibition, % at 4.98 µM | O43353 | actives 0.38% (n = 360,000) | AID 624267; in the data active means inhibition above about 21%
Target sequence (O43353 whole entry, looked up): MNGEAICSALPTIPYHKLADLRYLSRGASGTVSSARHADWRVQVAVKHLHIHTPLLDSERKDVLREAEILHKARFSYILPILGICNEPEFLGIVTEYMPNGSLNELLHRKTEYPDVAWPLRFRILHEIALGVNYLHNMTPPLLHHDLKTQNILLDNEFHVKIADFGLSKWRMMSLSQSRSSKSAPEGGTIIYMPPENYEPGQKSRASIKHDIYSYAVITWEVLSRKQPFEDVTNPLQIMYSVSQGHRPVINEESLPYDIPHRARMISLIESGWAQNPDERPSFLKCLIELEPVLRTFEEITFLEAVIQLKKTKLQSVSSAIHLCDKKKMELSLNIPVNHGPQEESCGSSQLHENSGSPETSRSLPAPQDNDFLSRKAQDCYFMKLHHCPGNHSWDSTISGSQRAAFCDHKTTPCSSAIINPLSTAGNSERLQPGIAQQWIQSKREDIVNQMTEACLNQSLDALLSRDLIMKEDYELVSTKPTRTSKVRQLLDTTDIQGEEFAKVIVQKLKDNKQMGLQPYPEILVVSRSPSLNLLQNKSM
NPR2 activator = GC-B (human) receptor activation; AID 1920062; HEK293-GC-B cells, CNP EC30, cGMP TR-FRET; 0% at EC30 CNP, 100% saturating CNP; activation, % at 10 µM; actives 0.11% (n = 370,000); P20594;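 active means activation at 10 µM reaching about 35% in either raw or pattern-adjusted values, limit read from the data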
TLR4 MyD88 comp = TLR4-MyD88 interaction inhibition in cells; O00206+Q99836; HeLa CL3-4 TLR4/MyD88 BLA complementation, FRET ratio; inhibition, % at 8.4 µM; actives 0.18% (n = 200,000); in the data active means inhibition above about 25%
TLR4 MyD88 cnf = TLR4-MyD88 interaction inhibition confirmed | shares compounds with TLR4 MyD88 comp | HeLa CL3-4 BLA complementation, CCF4 FRET ratio | actives 50% (n = 350) | inhibition, % at 8.4 µM;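 active means mean inhibition across three repeat runs above about 25% carried over from the earlier screen, limit read from the data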
BLA inh HeLa = beta-lactamase inhibition flagged in TLR4-MyD88 counter-screen. AID 1237. HeLa BLA reporter, CCF4 FRET ratio. inhibition, % at 8.4 µM. actives 63% (n = 350). shares compounds with TLR4 MyD88 comp;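 active means mean inhibition over three repeats above about 26% taken from the earlier screen, limit read from the data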;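 further: HeLa cells stably expressing beta-lactamase reporter as counterscreen for TLR4-MyD88 inhibitors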
Numbers stand for hits.

For Cc1ccc(C)c(N2C(=N)S/C(=C\c3ccc(-c4ccccc4C(=O)O)o3)C2=O)c1 the results were Neddyl block inactive, TLR9-MyD88 inh inactive, GC-A act inactive, NOD2 RIPK2 PPI inactive, NPR2 activator inactive, TLR4 MyD88 comp 26, TLR4 MyD88 cnf inactive and BLA inh HeLa inactive.
Screening O=C(/C=C/c1ccccc1Cl)OCC(=O)N1CCCC1 returned Neddyl block inactive, TLR9-MyD88 inh inactive, GC-A act inactive, NOD2 RIPK2 PPI inactive and NPR2 activator inactive.
Screening CNC(=O)c1c(NC(=O)c2cccc(C)c2)sc2c1CCC2 returned Neddyl block 49.1, TLR9-MyD88 inh inactive, GC-A act inactive, NOD2 RIPK2 PPI inactive and NPR2 activator inactive.
CCN(CC)c1ccc2cc(-c3nc(-c4ccc(OC)cc4)cs3)c(=O)oc2c1 was read as GC-A act inactive, NPR2 activator inactive, TLR4 MyD88 comp 79.6, TLR4 MyD88 cnf 89.7 and BLA inh HeLa 115.2.
For Cc1ccc(C=Nn2c(-c3n[nH]c4c3CCC4)n[nH]c2=S)o1 the results were GC-A act inactive and NPR2 activator inactive.
`CCNC(=O)CC1C(=O)N(c2cccc(OC)c2)C(=O)N1CCOC` (configuration not stated) gave Neddyl block inactive, TLR9-MyD88 inh inactive, GC-A act inactive, NOD2 RIPK2 PPI inactive, NPR2 activator inactive, TLR4 MyD88 comp 25, TLR4 MyD88 cnf inactive and BLA inh HeLa inactive.
Cc1ccc(-c2n[nH]c(=S)n2/N=C/C=C/c2ccccc2[N+](=O)[O-])cc1 was read as Neddyl block inactive, TLR9-MyD88 inh inactive, GC-A act inactive, NOD2 RIPK2 PPI inactive, NPR2 activator inactive and TLR4 MyD88 comp inactive.
For O=C(Nc1nc(-c2ccccc2)cs1)c1ccccc1NS(=O)(=O)c1ccc(F)cc1 the results were Neddyl block inactive, TLR9-MyD88 inh inactive, GC-A act inactive, NOD2 RIPK2 PPI inactive, NPR2 activator inactive, TLR4 MyD88 comp 26, TLR4 MyD88 cnf inactive and BLA inh HeLa inactive.
Screening COC(=O)c1ccc(-c2nc3cc(Cl)c(N)cc3s2)cc1 returned TLR9-MyD88 inh inactive, GC-A act 51, NOD2 RIPK2 PPI inactive, NPR2 activator inactive, TLR4 MyD88 comp 38, TLR4 MyD88 cnf 44 and BLA inh HeLa 59.
Screening CC(=O)c1c(C)n([O-])c2cc(F)c(F)cc2[n+]1=O returned Neddyl block inactive, TLR9-MyD88 inh inactive, GC-A act inactive, NOD2 RIPK2 PPI inactive, NPR2 activator inactive, TLR4 MyD88 comp 28, TLR4 MyD88 cnf 26 and BLA inh HeLa inactive.
For CC1CN(S(=O)(=O)c2cccc(C(=O)NCC(c3cccs3)N3CCOCC3)c2)CC(C)O1 (configuration not stated) the results were Neddyl block inactive, TLR9-MyD88 inh inactive, GC-A act inactive, NOD2 RIPK2 PPI inactive and NPR2 activator inactive.
For O=C(C=Cc1cccs1)c1ccccc1 the results were Neddyl block inactive, TLR9-MyD88 inh inactive, GC-A act inactive, NOD2 RIPK2 PPI inactive and NPR2 activator inactive.
Screening CCCCn1c(=O)[nH]c(=O)c2c1nc(CN1C(=O)c3ccccc3S1(=O)=O)n2CCC returned Neddyl block inactive, TLR9-MyD88 inh inactive, GC-A act inactive, NOD2 RIPK2 PPI inactive, NPR2 activator inactive and TLR4 MyD88 comp inactive.
`CCCCC1(CO)C(=O)N(c2ccccc2)N(c2ccccc2)C1=O` gave Neddyl block inactive, TLR9-MyD88 inh inactive, GC-A act inactive, NOD2 RIPK2 PPI inactive and NPR2 activator inactive.
For CC(C)(C)C(=O)Cn1ncc(Br)c(Br)c1=O the results were Neddyl block inactive, TLR9-MyD88 inh inactive, GC-A act 62, NOD2 RIPK2 PPI inactive, NPR2 activator inactive, TLR4 MyD88 comp 36, TLR4 MyD88 cnf inactive and BLA inh HeLa inactive.
For O=C(/C=C/c1ccc(N2CCC(c3ccccc3)=N2)cc1)c1ccccc1 the results were GC-A act inactive, NPR2 activator inactive, TLR4 MyD88 comp 38, TLR4 MyD88 cnf inactive and BLA inh HeLa inactive.
COc1ccc(/C=C2\CC/C(=C\c3ccc(OC)cc3OC)C2=O)c(OC)c1 was read as Neddyl block inactive, TLR9-MyD88 inh inactive, GC-A act inactive, NOD2 RIPK2 PPI inactive, NPR2 activator inactive, TLR4 MyD88 comp 32.3, TLR4 MyD88 cnf inactive and BLA inh HeLa 47.2.
Screening Cc1cccn2c(=O)c3cc(C(=O)N4CCCCC4)sc3nc12 returned TLR9-MyD88 inh inactive, GC-A act inactive, NOD2 RIPK2 PPI inactive and NPR2 activator inactive.
For O=[N+]([O-])c1ccc(N/N=C/c2ccc(OCc3cccc4ccccc34)cc2)nc1 the results were Neddyl block inactive, TLR9-MyD88 inh inactive, GC-A act inactive, NOD2 RIPK2 PPI inactive, NPR2 activator inactive, TLR4 MyD88 comp 34.7, TLR4 MyD88 cnf 47.1 and BLA inh HeLa 82.0.
Screening c1cc2c(cc1C1CCCCC1)c1c3n2CCN=C3CCC1 returned Neddyl block inactive, TLR9-MyD88 inh inactive, GC-A act inactive, NOD2 RIPK2 PPI inactive, NPR2 activator inactive, TLR4 MyD88 comp 26.8, TLR4 MyD88 cnf inactive and BLA inh HeLa 41.5.
Screening O=C(CSc1nnc(CNC(=O)c2c(F)cccc2Cl)o1)Nc1ccccc1 returned Neddyl block inactive, TLR9-MyD88 inh inactive, GC-A act inactive, NOD2 RIPK2 PPI inactive, NPR2 activator inactive and TLR4 MyD88 comp inactive.
Nc1ccc(S(=O)(=O)c2ccc(N3CCOCC3)c(N)c2)cc1 was read as Neddyl block inactive, TLR9-MyD88 inh inactive, GC-A act inactive, NOD2 RIPK2 PPI inactive and NPR2 activator inactive.
`COc1cccc(/C=C/C(=O)c2c(O)cc(C)oc2=O)c1O` gave Neddyl block inactive, TLR9-MyD88 inh inactive, GC-A act inactive, NOD2 RIPK2 PPI inactive, NPR2 activator inactive, TLR4 MyD88 comp 26, TLR4 MyD88 cnf inactive and BLA inh HeLa inactive.
`CC[C@@]1(O)C(=O)OCc2c1cc1n(c2=O)Cc2cc3c(N)cccc3nc2-1` gave Neddyl block inactive, TLR9-MyD88 inh inactive, GC-A act inactive, NOD2 RIPK2 PPI inactive and NPR2 activator inactive.
`N#Cc1ccccc1Cn1cc(/C=N/Nc2ccc([N+](=O)[O-])cn2)c2ccccc21` gave Neddyl block inactive, TLR9-MyD88 inh inactive, GC-A act inactive, NOD2 RIPK2 PPI inactive, NPR2 activator inactive, TLR4 MyD88 comp 46.0, TLR4 MyD88 cnf 40.5 and BLA inh HeLa 79.5.
O=C(CSc1nnc2ccccn12)NC(=O)c1ccccc1Cl was read as Neddyl block inactive, TLR9-MyD88 inh inactive, GC-A act inactive, NOD2 RIPK2 PPI inactive and NPR2 activator inactive.
C[C@H]1C2CC(OC(=O)Nc3ccc(F)cc3)C(C2)[C@H]2CCCCN21 (some centres not stated) was read as GC-A act inactive and NPR2 activator inactive.
